Results as given in PubChem BioAssay AID1159580 (chemical genetic matrix, 2015).
Screen size: about 5,500 compounds; about 2,000 (36%) were called active. Roughly 18% stayed inconclusive and do not appear here. Cut-off read from the data, not from the text of the source: active = normalized growth mostly below about 0.91 (no sharp cut-off); inconclusive = no clear call, values can overlap the other calls; inactive = mostly above about 0.92. The list shows a part of the results.

Test: chemical genetic growth profiling, strain panel (AID 1159580);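 note: tested at 20 µM; growth read once vehicle control cultures reached saturation at 30 °C; 1 = growth at the plate median or of vehicle wells; lower values mean less growth of the strain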
Conditions: growth OD

Measured: normalized growth

Oc1ccc(Cl)cc1Cc1cc(Cl)ccc1O
active: S. cerevisiae deletion strains, locus YJR075W, strain HOC1, active compounds read low 0.0746 | S. cerevisiae deletion strains, locus YKL009W, strain mrt4, active compounds read low 0.092 | S. cerevisiae deletion strains, locus YKL068W, active compounds read low 0.101 | S. cerevisiae deletion strains, locus YKL085W, strain MDH1 (second series), active compounds read low 0.0549 | S. cerevisiae deletion strains, locus YKL085W, strain MDH1, active compounds read low 0.0549 | S. cerevisiae deletion strains, locus YKL160W, strain elf1, active compounds read low 0.0693 | S. cerevisiae deletion strains, locus YKL190W, strain CNB1, active compounds read low 0.0512 | S. cerevisiae deletion strains, locus YKR001C, strain vps1, active compounds read low 0.0604 | S. cerevisiae deletion strains, locus YKR026C, strain gcn3, active compounds read low 0.13 | S. cerevisiae deletion strains, locus YKR091W, strain srl3, active compounds read low 0.0642 | S. cerevisiae deletion strains, locus YLL001W, strain dnm1, active compounds read low 0.113 | S. cerevisiae deletion strains, locus YLL026W, active compounds read low 0.0579 | S. cerevisiae deletion strains, locus YLL041C, strain sdh2, active compounds read low 0.0645 | S. cerevisiae deletion strains, locus YLR027C, strain aat2, active compounds read low 0.0566 | S. cerevisiae deletion strains, locus YLR039C, strain RIC1, active compounds read low 0.0807 | S. cerevisiae deletion strains, locus YLR058C, strain SHM2, active compounds read low 0.0611 | S. cerevisiae deletion strains, locus YLR102C, strain apc9, active compounds read low 0.0602 | S. cerevisiae deletion strains, locus YLR113W, strain HOG1, active compounds read low 0.165 | S. cerevisiae deletion strains, locus YLR221C, strain rsa3, active compounds read low 0.0636 | S. cerevisiae deletion strains, locus YLR258W, strain gsy2, active compounds read low 0.0643 | S. cerevisiae deletion strains, locus YLR262C, strain YPT6 (second series), active compounds read low 0.0751 | S. cerevisiae deletion strains, locus YLR262C, strain YPT6, active compounds read low 0.101 | S. cerevisiae deletion strains, locus YLR268W, strain sec22, active compounds read low 0.0687 | S. cerevisiae deletion strains, locus YLR320W, strain mms22, active compounds read low 0.0873 | S. cerevisiae deletion strains, locus YLR330W, strain CHS5, active compounds read low 0.0555 | S. cerevisiae deletion strains, locus YLR342W, strain FKS1 (second series), active compounds read low 0.0854 | S. cerevisiae deletion strains, locus YLR342W, strain FKS1, active compounds read low 0.0648 | S. cerevisiae deletion strains, locus YLR357W, strain rsc2, active compounds read low 0.273 | S. cerevisiae deletion strains, locus YLR370C, strain arc18, active compounds read low 0.108 | S. cerevisiae deletion strains, locus YLR371W, strain rom2, active compounds read low 0.0629 | S. cerevisiae deletion strains, locus YLR384C, strain iki3, active compounds read low 0.118 | S. cerevisiae deletion strains, locus YLR418C, strain cdc73, active compounds read low 0.098 | S. cerevisiae deletion strains, locus YML016C, strain PPZ1, active compounds read low 0.0858 | S. cerevisiae deletion strains, locus YML032C, strain rad52, active compounds read low 0.0693 | S. cerevisiae deletion strains, locus YML120C, strain ndi1, active compounds read low 0.0588 | S. cerevisiae deletion strains, locus YML124C, strain tub3, active compounds read low 0.0644 | S. cerevisiae deletion strains, locus YMR058W, strain fet3, active compounds read low 0.131 | S. cerevisiae deletion strains, locus YMR078C, strain ctf18, active compounds read low 0.071 | S. cerevisiae deletion strains, locus YMR125W, strain sto1, active compounds read low 0.0949 | S. cerevisiae deletion strains, locus YMR129W, active compounds read low 0.0627 | S. cerevisiae deletion strains, locus YMR205C, strain PFK2, active compounds read low 0.102 | S. cerevisiae deletion strains, locus YMR223W, strain ubp8, active compounds read low 0.066 | S. cerevisiae deletion strains, locus YMR231W, strain pep5, active compounds read low 0.085 | S. cerevisiae deletion strains, locus YMR263W, strain SAP30, active compounds read low 0.0643 | S. cerevisiae deletion strains, locus YMR307W, strain GAS1, active compounds read low 0.145 | S. cerevisiae deletion strains, locus YNL067W, strain RPL9B, active compounds read low 0.0779 | S. cerevisiae deletion strains, locus YNL071W, strain lat1, active compounds read low 0.0636 | S. cerevisiae deletion strains, locus YNL128W, strain TEP1, active compounds read low 0.0892 | S. cerevisiae deletion strains, locus YNL153C, strain GIM3, active compounds read low 0.0714 | S. cerevisiae deletion strains, locus YNL183C, strain NPR1, active compounds read low -0.00267 | S. cerevisiae deletion strains, locus YNL209W, strain ssb2, active compounds read low 0.0857 | S. cerevisiae deletion strains, locus YNL233W, strain BNI4, active compounds read low 0.056 | S. cerevisiae deletion strains, locus YNL248C, strain rpa49, active compounds read low 0.109 | S. cerevisiae deletion strains, locus YNL250W, strain rad50, active compounds read low 0.0758 | S. cerevisiae deletion strains, locus YNL271C, strain bni1, active compounds read low 0.0676 | S. cerevisiae deletion strains, locus YNL298W, strain CLA4, active compounds read low 0.0642 | S. cerevisiae deletion strains, locus YNL307C, strain MCK1, active compounds read low 0.0664 | S. cerevisiae deletion strains, locus YNL322C, strain KRE1 (second series), active compounds read low 0.0828 | S. cerevisiae deletion strains, locus YNL322C, strain KRE1, active compounds read low 0.0618 | S. cerevisiae deletion strains, locus YNR049C, strain mso1, active compounds read low 0.109 | S. cerevisiae deletion strains, locus YNR052C, strain pop2, active compounds read low 0.0645 | S. cerevisiae deletion strains, locus YOL006C, strain TOP1, active compounds read low 0.0992 | S. cerevisiae deletion strains, locus YOL012C, strain htz1 0.176 | S. cerevisiae deletion strains, locus YOL147C, strain pex11, active compounds read low 0.0563 | S. cerevisiae deletion strains, locus YOR001W, strain rrp6, active compounds read low 0.0685 | S. cerevisiae deletion strains, locus YOR061W, strain CKA2, active compounds read low 0.0631 | S. cerevisiae deletion strains, locus YOR069W, strain VPS5, active compounds read low 0.0593 | S. cerevisiae deletion strains, locus YOR070C, strain gyp1, active compounds read low 0.0618 | S. cerevisiae deletion strains, locus YOR080W, strain dia2, active compounds read low 0.0748 | S. cerevisiae deletion strains, locus YOR083W, strain WHI5, active compounds read low 0.0694 | S. cerevisiae deletion strains, locus YOR106W, strain vam3, active compounds read low 0.0658 | S. cerevisiae deletion strains, locus YOR136W, strain idh2, active compounds read low 0.0708 | S. cerevisiae deletion strains, locus YOR144C, strain elg1, active compounds read low 0.0576 | S. cerevisiae deletion strains, locus YOR184W, strain ser1, active compounds read low 0.0699 | S. cerevisiae deletion strains, locus YOR231W, strain MKK1, active compounds read low 0.123 | S. cerevisiae deletion strains, locus YOR265W, strain rbl2, active compounds read low 0.0619 | S. cerevisiae deletion strains, locus YOR270C, strain vph1, active compounds read low 0.101 | S. cerevisiae deletion strains, locus YOR290C, strain snf2, active compounds read low 0.0874 | S. cerevisiae deletion strains, locus YOR316C, strain cot1, active compounds read low 0.0588 | S. cerevisiae deletion strains, locus YPL051W, strain arl3, active compounds read low 0.0629 | S. cerevisiae deletion strains, locus YPL055C, strain LGE1, active compounds read low 0.0724 | S. cerevisiae deletion strains, locus YPL078C, strain atp4, active compounds read low 0.0851 | S. cerevisiae deletion strains, locus YPL106C, strain sse1, active compounds read low 0.107 | S. cerevisiae deletion strains, locus YPL240C, strain hsp82, active compounds read low 0.0585 | S. cerevisiae deletion strains, locus YPL241C, strain CIN2, active compounds read low 0.0663 | S. cerevisiae deletion strains, locus YPL256C, strain CLN2, active compounds read low 0.114 | S. cerevisiae deletion strains, locus YPR119W, strain clb2, active compounds read low 0.0612 | S. cerevisiae deletion strains, locus YPR141C, strain kar3, active compounds read low 0.0922 | S. cerevisiae deletion strains, locus YPR163C, strain tif3, active compounds read low 0.07 | S. cerevisiae deletion strains, locus YPR167C, strain met16, active compounds read low 0.0608 | S. cerevisiae deletion strains, strain wtn01, active compounds read low 0.065 | S. cerevisiae strains, strain wild type, active compounds read low 0.051
